This is a sample that favours compounds with a hit; in the whole collection about 1% have one here.
RXFP1 antagonist: qHTS Assay for Antagonists of the Relaxin Receptor RXFP1 | HEK293-RXFP1, relaxin-stimulated cAMP HTRF, 30 min; hits give low values | activity change, negative = inhibition, % at 57.5 µM | Relaxin receptor 1 (Homo sapiens), Q9HBX9 | 350,000 tested, 0.59% active | AID 1259400, 2018;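 active means activity change of -60% or lower, but not beyond a set lower limit; inconclusive means change between -60% and -40%, or beyond the set limit; inactive means change above -40%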
PTHR1 agonist: qHTS for PTHR1 Agonists: Primary Screen | HEK293 GP2 PTHR1 cells, GloSensor cAMP luminescence, 1 h | 410,000 tested, 0.075% active | Potency, µM (top dose mostly 115 µM), most hits filed as activators | Parathyroid hormone/parathyroid hormone-related peptide receptor (Homo sapiens), Q03431; further: nearly all actives have a fitted effect of over 55% in size
Target sequence (Q03431 whole entry, looked up): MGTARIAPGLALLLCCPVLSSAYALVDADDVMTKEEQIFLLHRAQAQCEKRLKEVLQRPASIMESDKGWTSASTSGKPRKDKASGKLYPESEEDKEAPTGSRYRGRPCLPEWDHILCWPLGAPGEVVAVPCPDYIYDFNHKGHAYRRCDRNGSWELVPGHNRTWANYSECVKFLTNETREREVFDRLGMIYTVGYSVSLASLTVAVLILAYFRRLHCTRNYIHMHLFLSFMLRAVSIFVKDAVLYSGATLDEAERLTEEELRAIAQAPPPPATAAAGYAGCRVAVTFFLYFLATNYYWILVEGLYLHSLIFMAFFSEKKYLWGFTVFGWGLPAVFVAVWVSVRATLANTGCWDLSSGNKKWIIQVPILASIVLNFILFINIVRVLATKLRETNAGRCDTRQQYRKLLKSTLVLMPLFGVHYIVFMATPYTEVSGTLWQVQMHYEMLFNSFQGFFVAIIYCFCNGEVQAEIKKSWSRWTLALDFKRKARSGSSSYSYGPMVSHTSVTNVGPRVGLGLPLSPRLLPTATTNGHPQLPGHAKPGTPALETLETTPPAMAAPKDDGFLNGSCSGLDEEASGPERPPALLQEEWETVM
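HEK-293-derived GP2 cells expressing PTHR1 and a GloSensor cAMP reporter, 3,000/well, plated overnight, given luciferin plus IBMX (each 0.5 mM as added) for 1 h at 37 °C, then compound for 1 h at 37 °C. Luminescence was read after 15 min at room temperature.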
gsp ag: qHTS for Agonist of gsp, the Etiologic Mutation Responsible for Fibrous Dysplasia/McCune-Albright Syndrome: qHTS. gsp mutant cells, cAMP HTRF, 30 min. Potency, µM (highest dose often 76.9 µM), most hits filed as activators. 340,000 tested, 0.13% active; active means well fitted activation curve with a large enough effect; inconclusive means small, poorly fitted or top-dose-only effect, or another doubt; inactive means no such curve, though single readings can be large or run the other way; cell line not stated here;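 further: phosphodiesterase inhibitor Ro 20-1724 added with compounds to block cAMP breakdown; nearly all actives have a fitted effect of over 60% in size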
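Cells in DMEM/10% FBS with G418 were pretreated with compounds in DMSO plus […] (300 uM stock) for 30 min at 37C. cAMP was measured by HTRF (cAMP-d2 plus anti-cAMP antibody-K) after 30 min at room temperature.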
RXFP1 ag: qHTS Assay for Agonists of the Relaxin Receptor RXFP1; HEK293T-RXFP1 cAMP TR-FRET, 30 min; response scale: percent of porcine relaxin response, buffer zero; Potency, µM (titrated, usually from 57.5 µM), usual class: activators; 370,000 tested, 0.3% active; AID 2676, 2010; further: nearly all actives have a fitted effect of over 60% in size
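cAMP rise read by TR-FRET after 30 min, 37C compound exposure (up to 58 uM) in RXFP1-transfected HEK293 cells with Ro 20174 present. EC50 from Hill-equation fits, with 29 nM porcine relaxin as 100% and buffer as basal.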
gsp antag: qHTS for Antagonists of gsp, the Etiologic Mutation Responsible for Fibrous Dysplasia/McCune-Albright Syndrome: qHTS; gsp-mutant cells, cAMP HTRF, 30 min; Potency, µM (titrated, usually from 76.9 µM), actives largely listed as inhibitors; 340,000 tested, 0.4% active; AID 624288, 2012; calls by dose curve; cell line not stated here;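 further: intracellular cAMP measured with PDE inhibitor Ro 20-1724 present during compound exposure; nearly all actives have a fitted effect of over 65% in size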
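Cells in G418 medium, seeded 16-24 h, 37C; buffer exchange to DPBS + 1 mM CaCl2, 0.5 mM MgCl2, 0.05% BSA; cpds in DMSO + […] (300 uM stock), 30 min 37C; HTRF cAMP detection.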
A number is an active result; [ ] = another dose, or the depositor's remark. Unless noted, the call rests on the fitted dose curve; in most records, active means well fitted curve in the direction sought with a large enough effect; inconclusive means small, poorly fitted or top-dose-only effect, or another doubt; inactive means no such curve, though single readings can be large; an effect the other way counts as inactive or inconclusive.

`CCOC(=O)C1CCN(Cc2c(F)cccc2Cl)CC1` gave RXFP1 antagonist inactive, PTHR1 agonist inconclusive, gsp ag inconclusive, RXFP1 ag inactive and gsp antag inactive.
For N[C@@H](Cc1ccc(Oc2cc(I)c(O)c(I)c2)c(I)c1)C(=O)O the results were RXFP1 antagonist inactive.
CCC(=O)O[C@@H]1C=C2CCC3C(CCC4(C)C3CC[C@@H]4OC(=O)CC)C2CC1 (stereo not given in full) was read as RXFP1 antagonist inactive.
For C#CC1(O)CCC2C3CCC4=C/C(=N/OCC(=O)NCC(=O)NC(C(=O)O)C(C)C)CC[C@]4(C)C3CC[C@@]21C (stereo not given in full) the results were RXFP1 antagonist inactive, PTHR1 agonist inactive, gsp ag inactive, RXFP1 ag inactive and gsp antag inactive.
`Cc1cccc(N2C(=O)NC(=O)/C(=C\c3cccn3-c3ccc(Cl)cc3)C2=O)c1` gave RXFP1 antagonist -71, PTHR1 agonist inactive, gsp ag inactive, RXFP1 ag inactive and gsp antag inactive.
C=C(C)C(Cc1c(OC)ccc(C(=O)/C=C/c2ccc(O)cc2)c1O)OO (stereo not given) was read as PTHR1 agonist inactive and gsp antag 25µM.
`CC(C)Oc1cccc(NC(=O)c2ccccc2C(F)(F)F)c1` gave RXFP1 antagonist inactive.
Screening CC1COC2(c3ccccc3Cl)c3cc(Cl)ccc3NC(=O)CN12 (stereo not given) returned RXFP1 antagonist inactive.
C[C@@H]([C@@H](O)c1ccccc1)N(C)C(=O)Cc1ccccc1 was read as PTHR1 agonist inactive, gsp ag inactive and gsp antag inactive.
`Cc1cc2c(cc(C(=O)N3CCC(C(=O)NC4CCCC4)CC3)n2Cc2c(F)cccc2Cl)o1` gave RXFP1 antagonist inactive, PTHR1 agonist inactive, gsp ag inactive, RXFP1 ag inactive and gsp antag 35µM.
Screening CN1CCN(c2ccc([N+](=O)[O-])c3no[n+]([O-])c23)CC1 returned RXFP1 antagonist -87, PTHR1 agonist inactive, gsp ag inactive[15.4 µM], RXFP1 ag inactive and gsp antag inconclusive.
`CN1CCC(N(C)c2ncnc3ccc(Br)cc23)CC1` gave RXFP1 antagonist inactive, PTHR1 agonist inactive, gsp ag 32µM, RXFP1 ag inactive and gsp antag inactive.
`FC(F)(F)c1ccc2c(c1)ncn2C1CCN(Cc2nnnn2C2CCCCC2)CC1` gave RXFP1 antagonist -74.2, PTHR1 agonist inactive, gsp ag inactive, RXFP1 ag inactive and gsp antag inactive.
Screening CN1CCN(c2ncnc3ccc(Br)cc23)CC1 returned RXFP1 antagonist inactive, PTHR1 agonist inactive, gsp ag inconclusive, RXFP1 ag inactive and gsp antag inactive.
`O=C1NC(=O)N(c2ccccc2)C(=O)/C1=C/C=C/c1ccco1` gave RXFP1 antagonist inactive, PTHR1 agonist inactive, gsp ag inactive, RXFP1 ag inactive and gsp antag inactive.
Screening O=C(CCCCCn1c(=S)[nH]c2ccccc2c1=O)N1CCC2(CC1)OCCO2 returned RXFP1 antagonist -82.9, PTHR1 agonist inactive, gsp ag inactive, RXFP1 ag inactive and gsp antag inactive.
`CN1CC[C@]23c4c5ccc(O)c4OC2C(O)CCC3[C@H]1C5` (stereo not given in full) gave RXFP1 antagonist inactive.
`CC[C@@]1(O)C(=O)OCc2c1cc1n(c2=O)Cc2cc3c(N)cccc3nc2-1` gave PTHR1 agonist 44.7µM, RXFP1 ag inactive and gsp antag inconclusive.

Assay outcomes: PubChem, National Center for Advancing Translational Sciences (NCATS)
